Measured values taken from ChEMBL document CHEMBL1157539, “Thousands of chemical starting points for antimalarial lead identification” (Nature, 2010).

test system: Plasmodium falciparum; test: GSK_TCMDC: Inhibition of Plasmodium falciparum 3D7 in whole red blood cells, using parasite LDH activity as an index of growth. Test compounds present at 2uM; format: functional

SMILES	Inhibition
CCCCc1ccc(S(=O)(=O)Nc2ccc3c(c2)CCN(Cc2c[nH]c4cnccc24)CC3)cc1.O=C(O)C(F)(F)F	99%
CC1(C)N=C(N)N=C(N)N1c1ccc2ccccc2c1.Cl	95%
CC(CN1CCN(C)CC1)C(=O)Nc1ccc(-c2csc(-c3nc4ccccc4[nH]3)c2)cc1 (centres undefined)	93%
CCNc1cc(C(=O)N[C@@H](Cc2ccccc2)[C@H](O)CNCCC(C)(C)C)c(F)c(N2CCCCS2(=O)=O)c1.O=CO	98%

test system: Plasmodium falciparum; test: GSK_TCMDC: Inhibition of Plasmodium falciparum Dd2 in whole red blood cells, using parasite LDH activity as an index of growth. Test compounds present at 2uM; format: functional

SMILES	Inhibition
CC(C)C1=NC(=O)c2cc([N+](=O)[O-])ccc2CN1	0%
CC(C)Oc1cc(-c2ccc(S(C)(=O)=O)cc2)nc(N(Cc2cccc(F)c2F)Cc2cccc(F)c2F)n1	99%
Cl.N#Cc1ccc2c(c1)CCN(CCC1CCC(NC(=O)c3ccc(-c4ccccc4)s3)CC1)CC2 (centres undefined)	36%
O=C(Nc1ccc2ccccc2c1)N1CCC(NCc2cccc([N+](=O)[O-])c2)CC1.O=C(O)C(F)(F)F	0%
COc1ccc2[nH]ccc(=NN=Cc3cccc(F)c3)c2c1	65%
O=C(Nc1cccc(C(F)(F)F)c1)c1ccc(S(=O)(=O)NCC2CCCN2CC2CCCCC2)cc1.O=C(O)C(F)(F)F (centres undefined)	3%
Cc1ccc(CN2CCC(Oc3cccc(NC(=O)c4ccc(C(F)(F)F)cc4)c3)CC2)cc1.O=C(O)C(F)(F)F	15%
O=C(NC1CCC(N2CCC(c3ccccc3C(F)(F)F)CC2)CC1)c1cc2ccccc2[nH]1 (centres undefined)	98%
Cc1cccc2nc(-c3ccc(-c4ccc(CN5CCCCC5CO)cc4)cc3)[nH]c12.O=C(O)C(F)(F)F (centres undefined)	76%
NCc1cccc(-c2ccc(CNC3CCN(Cc4ccccc4)CC3)cc2)c1.O=C(O)C(F)(F)F	3%
CCNC(C)(C)CN(Cc1ccc(-c2ccc(C(F)(F)F)cc2)cc1)C(=O)Cn1c(CCc2cccc(F)c2F)nc(=O)c2ccccc21.O=C(O)C(O)C(O)C(=O)O	70%
CCc1nc2nc(C)cc(Nc3ccc4c(c3)OCCO4)n2n1	55%
CCC[C@@H]([C@@H](CC1CCCCC1)C(=O)N[C@H](C(=O)Nc1nccs1)C(C)(C)SCCOCCOCC)N(O)C=O	97%
Cc1oc(-c2ccc(Cl)cc2)cc1C(=O)NCCC1CCN(CCCCCNC(=O)/C=C/c2ccc(Cl)c(Cl)c2)CC1	88%
CC(C)COc1ccc(Cl)cc1Nc1nc(-c2nc3ccccc3[nH]2)cs1.Cl	29%
CCCNC(=O)C1Cc2c([nH]c3ccc(Br)cc23)C2(CCN(CCc3ccccc3)CC2)N1 (centres undefined)	49%
CN(C)c1ccc(-c2csc(C(=O)NC3CCCCN(CCC(C)(C)C)C3)c2)cc1.O=C(O)C(F)(F)F (centres undefined)	68%
Cc1ccc2nc(-c3ccc(C(=O)NCc4ccc(Cl)c(Cl)c4)cc3)[nH]c2c1C	26%
Cc1ccc(-c2cc(C(=O)Nc3ccc(S(=O)(=O)N4CCOCC4)cc3)[nH]n2)c(O)c1C	45%
COC(=O)c1cccc(CNCc2ccc(-c3ccc(-c4nc5cc(F)ccc5[nH]4)s3)cc2)c1.O=C(O)C(F)(F)F	82%

SMILES	Inhibition
COc1ccc(CCN(Cc2cccs2)C(=O)c2cc3sccc3n2C)cc1OC	97%
CC1(CCCCN2CCC(c3c[nH]c4cnccc34)CC2)C(=O)Nc2cccc(Cl)c21 (centres undefined)	0%
CC(C)CC(C)NC(=O)C1Cc2c([nH]c3cc(Cl)ccc23)C2(CCN(CCc3ccccc3)CC2)N1 (centres undefined)	65%
CC(=NNC(=N)N)c1ccc2ccc3ccccc3c2c1.Cl	23%
Cc1ccc(NC(=O)N2CCN(CCCCCNC(=O)/C=C/c3ccc(Cl)c(Cl)c3)CC2)cc1C	0%
Cc1cc2ncc(C(N)=O)c(Nc3ccc(N4CCOCC4)cc3)c2cc1S(C)(=O)=O.Cl	96%
O=C(Cc1ccc(NC(=O)c2ccc(O)c(-c3ccc(Cl)c(Cl)c3)c2)cc1)NCCN1CCOCC1	24%
CN(C(=O)c1ccc(Br)cc1)c1ccccc1[N+](=O)[O-]	0%
COc1ccc(CC(=O)NC2CCN(c3ccnc4cc(Cl)ccc34)C2)cc1.O=C(O)C(F)(F)F (centres undefined)	88%
Cl.O=S(=O)(Nc1ccc2nccc(N3CCNCC3)c2c1)c1ccc(-c2ccccc2)cc1	0%
CN1CCCN(Cc2ccc(-c3cccc(NC(=O)c4ccc(Cl)cc4)c3)cc2)CC1.O=C(O)C(F)(F)F	50%
COc1cc2nccc(Nc3ccc(NC(=O)c4ccc(C)cc4)c(O)c3)c2cc1OC.Cl	77%
CN(C)Cc1ccc(-c2cccc(NC(=O)c3cccc(Cl)c3)c2)cc1.O=C(O)C(F)(F)F	12%
COc1cccc(C(=O)NC(NC(=S)Nc2ccc(OC)cc2[N+](=O)[O-])C(Cl)(Cl)Cl)c1 (centres undefined)	49%
Br.Cc1cccc2c(CON3C(N)=NC(N)=NC3(C)C)cccc12	94%
CCc1nc(N)nc(N)c1-c1ccccc1	1%
CCCCc1ccc(S(=O)(=O)Nc2ccc3c(c2)CCN(Cc2c[nH]c4cnccc24)CC3)cc1.O=C(O)C(F)(F)F	12%
CC1(C)N=C(N)N=C(N)N1c1ccc2ccccc2c1.Cl	0%
CC(CN1CCN(C)CC1)C(=O)Nc1ccc(-c2csc(-c3nc4ccccc4[nH]3)c2)cc1 (centres undefined)	26%
CCNc1cc(C(=O)N[C@@H](Cc2ccccc2)[C@H](O)CNCCC(C)(C)C)c(F)c(N2CCCCS2(=O)=O)c1.O=CO	93%
